This note sets out measurements from PubChem BioAssay AID463173 (ICCB-Longwood Screening Facility, Harvard Medical School, 2010).

Out of some 52,000 compounds screened, about 4,300 (8.3%) were called active. No stated cut-off is given here; in the data, active means survival mostly below about 52% (no sharp cut-off); inactive means mostly above about 56%. The entries come from a sample that favours actives as a whole.

The subject of this experiment is DeltatarO mutant. In words: growth inhibition of S. aureus wild type versus tarO mutant, primary screen, teichoic acid synthesis inhibitors, RN4220, OD600 (AID 463173). The conditions noted are these: OD600, 18 h, stronger effect = lower value, screened at 18.75 µg/mL (by protocol).
For the molecule `CCC1CCCCN1S(=O)(=O)c1cc2c(cc1C)NC(=O)CO2` (stereo not given), the survival was 105% (inactive).

On to `CCc1ccc(NC(=O)Cn2c(C(=O)OC)cc3oc(C)cc32)cc1`, for which the survival was 65% (inactive).

As for `Cc1ccc(NC(=O)CN2C(=O)CCc3cc(S(=O)(=O)N4CCOCC4)ccc32)cc1N(C)C`, the survival is 93% (inactive).

As for `Cc1ccc(S(=O)(=O)c2nc(-c3cccc(Br)c3)oc2N2CCCCCC2)cc1`, the survival was 45% (active).

Turning to `CCOC(=O)c1ccc(CSc2nnc3cc(C)c4ccccc4n23)cc1`, the survival is 95% (inactive).

Take `O=C(CSc1nnc(-c2ccc(F)cc2)o1)N1CCCc2ccccc21`: the survival is 72% (inactive).

For the molecule `COc1ccc(CNC(=O)C2CCN(S(=O)(=O)N3CCC(C)CC3)CC2)c(OC)c1`, the survival was 89% (inactive).

In the case of `CC(C)NC(=O)Cn1ncn2c(cc3cc(F)ccc32)c1=O`, the survival was 82% (inactive).

For `CCc1ccc(NC(=O)CSc2nc3ccccc3c(=O)n2CCNC(C)=O)cc1`, the survival was 87% (inactive).

Regarding `O=C(Nc1ccccc1)c1ccc(S(=O)(=O)N2CCCC2)cc1`, the survival was 94% (inactive).

Turning to `CCOc1ccc(Nc2c(S(=O)(=O)c3ccc(C)cc3)cnc3ccccc23)cc1`, the survival is 43% (active).

For the molecule `COc1cc(NC(=O)CC(C)S(=O)(=O)c2ccc3c(c2)CCN3C(C)=O)cc(OC)c1OC` (stereo not given), the survival is 92% (inactive).

Regarding `CC1=C(C(=O)Nc2cccc(C(F)(F)F)c2)C2(CCN(C(C)C)CC2)OC1=O`, the survival is 84% (inactive).

With `Cc1cccc(NC(c2nnc(-c3ccccc3)o2)c2ccc(F)cc2Cl)c1C` (stereo not given), the survival was 61% (inactive).

On to `CC(C)Nc1nc(Cl)nc(NNC(=O)C(C)Oc2ccccc2)n1` (stereo not given), for which the survival is 93% (inactive).

Turning to `CCOc1ccc(C(=O)Nc2cccc(NC(=O)c3ccc(C(C)(C)C)cc3)c2)cc1Br`, the survival was 81% (inactive).

For `Cc1cccc(NC(=O)CSc2nnc3[nH]c(=O)cc(-c4ccccc4)n23)c1C`, the survival is 116% (inactive).

With `COc1ccc(OC)c(NC(=O)CSc2nc3ccccc3nc2N2CCCCC2)c1`, the survival was 5% (active).

With `COC(=O)c1cc2oc(C)cc2n1CC(=O)Nc1ccc(OC)c(OC)c1`, the survival was 131% (inactive).

Regarding `Cc1ccc(C)c(NC(=O)CN2C(=O)c3cccnc3Oc3ccc(C)cc32)c1`, the survival was 80% (inactive).

For `Cc1oc(C(=O)O)cc1CN1CCCC1`, the survival was 100% (inactive).

For the molecule `O=C(Nc1c(-c2ccccc2)nc2ccccn12)c1ccccc1F`, the survival is 48% (inactive).

As to `COc1ccc(-c2ccc(NS(=O)(=O)c3cccc(C)c3)cc2)nn1`, the survival was 75% (inactive).

Turning to `COc1ccc(N(Cc2nnc3n2CCCCC3)C(=O)Nc2cccc(C)c2)cc1Cl`, the survival is 81% (inactive).

`CC1CCN(C(=O)CSc2c3c(nc4ccc(Cl)cc24)CCCC3)CC1`: the survival is 0% (active).

For `CCC(C)n1c(SCC(=O)Nc2ccccc2C(=O)OC)nc2ccsc2c1=O` (stereo not given), the survival was 17% (active).

Regarding `O=C(CCn1cnnn1)Nc1cc(C(F)(F)F)cc(C(F)(F)F)c1`, the survival was 69% (active).

As to `Cc1ccc(OCC(=O)Nc2cccc(C(=O)OCc3cc(=O)n4c(C)csc4n3)c2)cc1`, the survival is 89% (inactive).

With `CCOc1ccc(NC(=O)CSc2nnc(-c3ccncc3)n2-c2ccccc2)cc1`, the survival is 122% (inactive).

Consider `CCCCOC(=O)c1ccc(NC(=O)Cc2coc3ccc(C(C)C)cc23)cc1`, for which the survival is 69% (inactive).

Regarding `Cc1ccccc1CNC(=O)CN1C(=O)CSc2ccc(S(=O)(=O)N(C)C)cc21`, the survival is 78% (inactive).

Regarding `CCOc1ccccc1NC(=O)CCc1nc(-c2cccc(C)c2)no1`, the survival was 73% (inactive).

On to `CCc1c(C)nc2nncn2c1NCc1ccc(OC)cc1`, for which the survival is 85% (inactive).

`CCOC(=O)c1c(Oc2ccc(C(C)=O)cc2)nnc(-c2ccccc2)c1-c1ccccc1`: the survival is 67% (inactive).

In the case of `CCn1cc(C(=O)NCCc2ccc(Cl)cc2)c(=O)c2cc(S(=O)(=O)N(C)C3CCCCC3)ccc21`, the survival was 84% (inactive).

Turning to `COc1ccc(Oc2c(C(F)(F)F)oc3c(CN4CCCC(C)C4)c(O)ccc3c2=O)cc1` (stereo not given), the survival was 68% (inactive).

Consider `CCn1nc(-c2ccccc2)c(-c2ccccc2)c(C(=O)Nc2ccccc2C(N)=O)c1=O`, for which the survival is 77% (inactive).

For `CCn1c(SCC(=O)OC)nnc1-c1ccc(O)cc1`, the survival is 99% (inactive).

With `Cc1cc(NC(=O)CN2CCC(O)CC2)nc2c1c(=O)oc1ccccc12`, the survival is 83% (inactive).

With `COCCn1ccc2c(OCC(=O)Nc3ccccc3F)cccc2c1=O`, the survival was 25% (active).

Regarding `COc1ccc(-c2nc3ccccc3n2Cc2ccc(Cl)cc2)cc1`, the survival is 6% (active).

As for `COc1ccc(C(=O)Nc2nnc(S(=O)(=O)N3CCCCCC3)s2)cc1OC`, the survival is 80% (inactive).

Consider `CCOC(=O)c1sc(NC(=O)C(C)Sc2nc(-c3ccccc3)cc(C(F)(F)F)n2)c(C(=O)OC)c1C` (stereo not given), for which the survival is 159% (inactive).

Consider `Cc1ccc(-n2nc3ccc(NC(=O)Cc4ccc(Cl)cc4)cc3n2)cc1`, for which the survival is 79% (inactive).

For the molecule `CC(=O)OCc1cnc(C)c2oc(=O)c(C(=O)Nc3ccc(C)cc3Cl)cc12`, the survival was 128% (inactive).

On to `CCN(CC)c1cc(C)c2cc(NC(=O)/C=C/c3ccccc3OC(C)C)ccc2n1`, for which the survival was 71% (inactive).

On to `COc1ccc(C(=O)NCC(c2ccco2)S(=O)(=O)c2cccs2)cc1` (stereo not given), for which the survival is 100% (inactive).

Take `CCCNC(=O)N1CCCN(S(=O)(=O)c2ccc3c(ccn3CC)c2)CC1`: the survival is 79% (inactive).

`CC1=C(C(=O)OCc2ccc(C)cc2)C(c2ccccc2C(F)(F)F)CC(=O)N1` (stereo not given): the survival was 124% (inactive).

With `Cc1nc2ccn(Cc3cccs3)c(=O)c2cc1C(=O)NCc1ccccc1`, the survival was 78% (inactive).

Turning to `Cc1ccc2cccc(NC(=O)c3ccc(-c4cccc(Cl)c4Cl)o3)c2n1`, the survival is 55% (inactive).

Consider `O=C(C1CCCCC1)N(Cc1cccnc1)c1nc2c(F)cc(F)cc2s1`, for which the survival is 88% (inactive).

With `CCc1nnc(NC(=O)CSC2=NC(=O)C(NC(C)=O)C(=O)N2)s1` (stereo not given), the survival is 99% (inactive).

Turning to `COc1ccc(Cn2c(C(=O)O)c(CNCc3cccc(OC)c3)c3ccc(C)cc32)cc1`, the survival was 74% (inactive).

`Cc1ccc(-n2c(CCC(=O)O)ccc2-c2cccs2)cc1Cl`: the survival is 86% (inactive).

As for `CCC(=O)N1CCCc2cc(S(=O)(=O)N3CCC(C(=O)NC4CCC(C)CC4)CC3)ccc21` (stereo not given), the survival is 123% (inactive).

On to `COc1cc(NC(=O)c2oc3c(c2C)-c2nn(Cc4cccc(Cl)c4)cc2CC3)cc(OC)c1`, for which the survival was 78% (inactive).

For the molecule `Cc1cccc(Cn2c(COc3ccccc3)nc3ccccc32)c1`, the survival was -2% (active).

For `Cc1ccc2cccc(NC(=O)c3ccc(-c4cccc(Cl)c4)o3)c2n1`, the survival is 49% (active).

As to `Cc1nn(C(=O)c2ccccc2)c(C)c1S(=O)(=O)N1CCCCCC1`, the survival is 89% (inactive).

For the molecule `CCOc1ccc(-c2c(C)nn3c(-c4ccccc4)c(C(=O)NCCOC)cnc23)cc1OCC`, the survival is -5% (active).

With `COC(=O)c1ccc([C@H]2Nc3ccc(S(=O)(=O)Nc4ccc(C)cc4)cc3[C@H]3C=CC[C@H]32)cc1`, the survival is 60% (inactive).

For `COCCn1c(COc2cccc(OC)c2)nnc1SCC(=O)NC1CCCC1`, the survival is 82% (inactive).

With `CCN1CCN(CCCNC(=O)Cn2nc(C)n3c(cc4cc(C)ccc43)c2=O)CC1`, the survival was 98% (inactive).

For the molecule `Cc1ccc(-c2[nH]c3ccccc3c2SCCNC(=O)c2ccc(S(=O)(=O)N(C)C)cc2)cc1`, the survival was 105% (inactive).

For the molecule `Cc1ccc(CCNC(=O)c2cc(C)nc3c2c(C)nn3-c2ccc(C)cc2)cc1`, the survival was 25% (active).

Take `COc1ccccc1CNC(=O)Cn1nc(C)c2nn(-c3ccc(Cl)cc3)c(C)c2c1=O`: the survival was 63% (inactive).

In the case of `Cc1cc(C)cc(NC(=O)Cc2csc(COc3cccc(C)c3)n2)c1`, the survival was 90% (inactive).

Consider `COc1cccc(CNC(=O)c2ccc3oc(=O)n(Cc4ccccc4)c3c2)c1`, for which the survival is -1% (active).

On to `COc1ccc(NC(=O)CSC2=Nc3ccccc3C3=NC(CCC(=O)NCc4cccs4)C(=O)N23)cc1` (stereo not given), for which the survival is 93% (inactive).

As to `CNC(=O)C1CCC(Cn2c(=O)[nH]c3ccsc3c2=O)CC1` (stereo not given), the survival is 99% (inactive).

On to `COc1ccc(-c2nc(S(=O)(=O)c3ccccc3)c(N3CCCCC3)o2)cc1`, for which the survival was 74% (inactive).

As to `CCOc1ccccc1NC(=O)CC(c1ccc(F)cc1)N1Cc2ccccc2C1=O` (stereo not given), the survival is 99% (inactive).

For `COc1cc(CNc2ccc3[nH]c(=O)[nH]c3c2)cc(Cl)c1OCc1ccccc1F`, the survival is 78% (inactive).

For `COc1cc(-c2cc(OC)c3c(C)oc(C)c3c(=O)c2)ccc1OC(=O)c1ccc(C)cc1`, the survival is 88% (inactive).

As to `CCN(c1cc(C)cc(C)c1)S(=O)(=O)c1nnc(NC(=O)c2cccc(F)c2)s1`, the survival was 37% (active).

`COc1cccc(-n2c(-c3ccco3)nc3c(cnn3-c3ccc(Cl)cc3)c2=O)c1`: the survival is 113% (inactive).

For the molecule `COc1cc2c(-c3ccccc3O)nc3c(c(C)nn3-c3ccccc3)c2cc1OC`, the survival was 68% (inactive).

As for `CSc1ccc(CNC(=O)CCn2ccc3cc(S(=O)(=O)N4CCC(C)CC4)ccc32)cc1`, the survival is 88% (inactive).

With `Cc1ccc(Cn2cnc3nc4c(cc3c2=O)CC(C)CC4)cc1` (stereo not given), the survival is 20% (active).

Take `COc1ccc(N(C)C(=O)c2cc3c(s2)-c2c(C)cccc2OC3)c(OC)c1`: the survival is -1% (active).

As for `COc1ccc(N(CC(=O)N2CCc3ccccc3C2)S(=O)(=O)c2ccccc2)cc1`, the survival is 58% (inactive).

On to `Cn1c(=O)c2c(-c3ccc(Cl)cc3)n(Cc3ccccc3)cc2n(C)c1=O`, for which the survival is 40% (active).

On to `Cc1nn(C(=O)c2ccc(Br)cc2)c(C)c1Sc1ccccc1`, for which the survival was 2% (active).

As for `Cc1ccc(Cl)cc1N1CCN(C(=O)c2ccc3c(c2)N(Cc2ccc(F)cc2)CCS3)CC1`, the survival is 73% (inactive).

For `COc1ccc(CCNc2nc(-c3ccc(OC)c(OC)c3)cc(C(F)(F)F)n2)cc1OC`, the survival was 4% (active).

Take `COc1cccc(N2C(=O)C(CC(=O)Nc3ccc(F)cc3)N(CCC3=CCCCC3)C2=O)c1` (stereo not given): the survival is 53% (inactive).

Turning to `CC1(c2ccc(Cl)cc2)NC(=O)CS1` (stereo not given), the survival is 96% (inactive).

As for `COc1cc(-c2nc3sccn3c2Nc2c(C)cccc2C)ccc1O`, the survival was 125% (inactive).

Turning to `CC(C)(CC(=O)NCc1ccc(Cl)cc1Cl)CC1=NS(=O)(=O)c2ccccc2N1`, the survival is 75% (inactive).
